A selection: hits, their analogues and other compounds. The true share with any hit is near 6.6%.
KB-3-1 cytotox: qHTS assay for MDR1-selective chemotherapeutics: Primary screen using the parental adenocarcinoma cell KB-3-1; KB-3-1 viability, CellTiter-Glo ATP luminescence, 72 h; Potency, µM (titrated, usually from 46.1 µM), usual class: cytotoxic; 1.4% of 400,000 active; note: % is set by controls: 0 for no effect and ±100 for the full control effect; nearly all actives have a fitted effect of over 60% in size
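Cytotoxicity measured as CellTiter-Glo luminescence after 72 h at 37 C. Compound titrations were pinned onto drug-naive KB-3-1 parental adenocarcinoma cells grown in DMEM with 10% FBS, and normalized data fitted to concentration-response curves.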
MCF10A rerep: A quantitative high throughput screen for small molecules that induce DNA re-replication in MCF 10a normal breast cells. MCF 10A DNA re-replication, Hoechst nuclear intensity, 48 h. Potency, µM (series often up to 46.1 µM), for the others: at the highest dose activity, positive = re-replication, hits mostly activators. 2.9% of 350,000 active. AID 624296, 2012; note: % of control where 0% means no effect; nearly all actives have a fitted effect of over 50% in size
TSG101-PTAP inh: qHTS Assay for Iinhibitors of HIV-1 Budding by Blocking the Interaction of PTAP/TSG101 | Tumor susceptibility gene 101 protein (Homo sapiens), Q99816 | Fluorescence polarization, FITC-PTAP peptide / Tsg101 binding | Potency, µM (top dose mostly 115 µM), without a hit: top-dose activity change, negative = inhibition, most hits filed as inhibitors | 340,000 tested, under 10 active | AID 493005, 2010; active = well fitted inhibition curve with a large enough effect in the main read-out, with a control signal flat, not every such curve was filed as active; inconclusive = small, poorly fitted or top-dose-only effect, or effect the other way, or a change in a side signal; inactive = no such curve, though single readings can be large or run the other way; note: % of control where 0% means no effect
Target sequence (Q99816 whole entry, looked up): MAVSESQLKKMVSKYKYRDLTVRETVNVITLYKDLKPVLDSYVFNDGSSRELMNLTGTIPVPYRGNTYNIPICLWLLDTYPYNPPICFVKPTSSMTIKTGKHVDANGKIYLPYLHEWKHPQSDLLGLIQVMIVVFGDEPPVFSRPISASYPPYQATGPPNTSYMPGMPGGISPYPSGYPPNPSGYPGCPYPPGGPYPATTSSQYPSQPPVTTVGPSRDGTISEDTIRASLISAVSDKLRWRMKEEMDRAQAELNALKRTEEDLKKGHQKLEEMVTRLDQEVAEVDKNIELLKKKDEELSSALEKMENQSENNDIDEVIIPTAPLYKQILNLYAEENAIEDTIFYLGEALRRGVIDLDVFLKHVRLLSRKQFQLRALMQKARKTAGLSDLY
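FP read-out: FITC-PTAP peptide, 50 nM final, binding Tsg101 binding domain, 10 uM final; 20 min, r.t.; 10 mM HEPES pH 7.5, 0.15 M NaCl, 0.01% Tween 20, 3 mM EDTA, 0.1 mM TCEP.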
RGS4 inhibitor: Inhibitors of Regulator of G Protein Signaling (RGS) 4: qHTS; Transcreener GDP fluorescence polarization, RGS4-accelerated GTP hydrolysis; Potency, µM (series often up to 114 µM), inactives show at the top dose activity change, negative = inhibition, hits mostly inhibitors; 0.039% of 390,000 active; AID 504845, 2011; note: % is set by controls: 0 for no effect and ±100 for the full control effect; nearly all actives have a fitted effect of over 75% in size
Target sequence (P49798 whole entry, looked up): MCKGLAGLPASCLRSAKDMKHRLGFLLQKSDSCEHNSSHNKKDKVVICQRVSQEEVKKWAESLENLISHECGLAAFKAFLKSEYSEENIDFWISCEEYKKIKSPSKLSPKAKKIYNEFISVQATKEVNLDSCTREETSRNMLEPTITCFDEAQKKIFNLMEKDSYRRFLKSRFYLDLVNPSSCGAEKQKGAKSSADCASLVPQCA
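MLSMR compounds (23 nl, pin-transferred) preincubated 10 min at room temperature with a 500nM (2x) first reagent, then RGS4 at 900nM (2x) plus Transcreener GDP mix added; fluorescence polarization (620/688 nm) read before and after 90 min at 30 °C.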
SW480 rerep: A quantitative high throughput screen for small molecules that induce DNA re-replication in SW480 colon adenocarcinoma cells; AID 624297, 2012; SW480 DNA re-replication, Hoechst DNA content imaging, 48 h; 1.8% of 340,000 active; Potency, µM (series often up to 46.1 µM), without a hit: at the top dose re-replication activation, usual class: activators; note: % of control where 0% means no effect; nearly all actives have a fitted effect of over 55% in size
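Image-based read-out: total Hoechst fluorescence of nuclei (405 nm excitation, 500-530 nm emission), with hits raising the fraction of high-intensity nuclei. SW480 colon cells incubated 48 hr with compounds at 37 C.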
KB-V1 MDR tox: qHTS assay for MDR1-selective chemotherapeutics: Primary screen using the drug-selected MDR subline cells KB-V1 | KB-V1 MDR cells viability, CellTiter-Glo, 72 h | Potency, µM (doses to about 46.1 µM), most hits filed as cytotoxic | 3.4% of 400,000 active | AID 1347076, 2019; note: % is set by controls: 0 for no effect and ±100 for the full control effect; nearly all actives have a fitted effect of over 60% in size
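Potencies derive from concentration-effect curves fitted to normalized luminescence (CellTiter-Glo) of KB-V1 cells treated for 72 h at 37 degrees C in phenol-red-free DMEM containing 10% FBS.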
Numbers without * were called inactive; i = inactive; ? = inconclusive; nt = no result given; ! = repeats disagree; [ ] = another dose, or the depositor's remark. Unless noted, calls come from the whole dose curve; as a rule, active = well fitted curve in the direction sought with a large enough effect; inconclusive = small, poorly fitted or top-dose-only effect, or another doubt; inactive = no such curve, though single readings can be large; an effect the other way counts as inactive or inconclusive. Potency is the fitted concentration of half-maximal effect.

SMILES	KB-3-1 cytotox	MCF10A rerep	TSG101-PTAP inh	RGS4 inhibitor	SW480 rerep	KB-V1 MDR tox
CCOC(=O)c1ccc(N2C(=O)C3C(/C=C/c4ccccc4)OC4(C(=O)c5ccccc5C4=O)C3C2=O)cc1 (stereo unspecified)	i	26µM*	-4%	-10%	-6%	i
O=C(Nc1ccccc1)C(=O)Nc1ccc2c(c1)N(C(=O)C1CC1)CCC2	23µM*	?	-11%	9%	?	?
CCOc1ccc(C(=O)Nc2cccc(-c3nc4cccnc4s3)c2C)cc1OCC	nt	nt	nt	-6%	nt	nt
CCCCNC(=O)c1sc(=S)n(-c2ccccc2OC)c1N	i	10%	-1%	-54%	-1%	21µM*
Cc1cccc(C(=O)NCC(c2ccc3c(c2)OCO3)N2CCOCC2)c1 (stereo unspecified)	i	nt	nt	14%	nt	i
COc1ccc(OC)c(S(=O)(=O)NCCc2sc(-c3cccnc3)nc2C)c1	i	nt	nt	18%	nt	?
COc1ccccc1NC(=O)c1nc(SCc2ccccc2F)ncc1Cl	i	nt	nt	nt	nt	i
C=CCOc1ccccc1CN(C(=O)CCl)c1ccc2c(c1)OCO2	?	?	-1%	?	5.2µM*	?
Cc1noc(C)c1CSc1nc2[nH]ncc2c(=O)n1-c1ccccc1	?	1.3µM*	0%	31%	?	?
Cc1cc(C)nc(Sc2ncnc3sc4c(c23)CCC4)n1	?	-182%[0.0737 µM]	-5%	-13%	13µM*	?
Cc1[nH]c2ccc(C(=O)O)cc2c1C	i	23µM*	-5%	2%	26µM*	i
Cc1csc(NC(=O)c2ccc(Cn3nc(C)c(Br)c3C)o2)n1	?	?	-5%	5%	-2%	2.6µM*
O=C(Nc1ccccc1C(=O)NC1CCCC1)NC1CCCC1	i	254%[0.0737 µM]	-2%	0%	-13%	i
N/C(=N\N=C\c1ccc(Cl)cc1)N/N=C/c1ccc(Cl)cc1	nt	?	nt	nt	0%	nt
COc1ccc(CCn2c(=N)c(C(=O)NCC3CCCO3)cc3c(=O)n4ccccc4nc32)cc1 (stereo unspecified)	i	17%	-1%	30%	10%	?
Cc1ccc(NC(=O)CN2C(=O)C(c3ccc(F)cc3)=NC23CCCCC3)c(C)c1	nt	nt	nt	-3%	nt	nt
C[C@H](NC(=O)c1[nH]cnc1C(=O)Nc1ccc(Cl)cc1)c1ccccc1	?	16µM*	0%	-6%	-31%[9.22 µM]	?
O=C(NCCCN1CCOCC1)C(=O)N/N=C/c1c(Cl)cccc1Cl	i	-4%	-3%	2%	-11%	i
COC(=O)c1ccc(NC(=O)CCn2cccn2)cc1	i	nt	nt	-31%	nt	i
COc1ccc(C(=O)Nc2ccc(N3CCN(C(=O)c4cccs4)CC3)cc2)cc1Br	i	18µM*	1%	-6%	?	i
COCCCn1c(=N)c(C(=O)NCC2CCCO2)cc2c(=O)n3ccccc3nc21 (stereo unspecified)	i	12µM*	-8%	27%	6.5µM*	i
Cc1ccccc1Nc1nc(NCc2ccco2)c2ccccc2n1	?	?	0%	-6%	?	12µM*
CCCOC(=O)c1ccc(Oc2cn[nH]c2-c2ccc(O)cc2O)cc1	?	?	-1%	31%	6%	i
Cc1ccc(S(=O)(=O)NCCC(=O)Nc2cccc(Cl)c2)cc1	i	0%	0%	0%	0.29µM*	16µM*
COc1ccc(-c2csc(N(CCc3ccccc3)C(=O)COc3ccccc3)n2)cc1	i	7%	-8%	19%	0%	16µM*
SMILES	KB-3-1 cytotox	MCF10A rerep	TSG101-PTAP inh	RGS4 inhibitor	SW480 rerep	KB-V1 MDR tox
O=C(Nc1cc(=O)c2ccccc2o1)N1CCOCC1	i	?	-3%	6%	0%	?
Cc1ccc(/C=C/C(=O)NC2CCCCCCC2)o1	i	?	-6%	?	23µM*	i
CCOc1ccc(C2C(=O)N(C3CCCCC3)CC(=O)N2CC2CCCO2)cc1OC (stereo unspecified)	i	-2%	-1%	-39%	1%	18µM*
CCOc1ccccc1NC(=O)Cn1c(=O)oc2ccccc21	i	-2%	-6%	16%	10%	i
Oc1ccc(CN2CCN(c3ccccc3)CC2)c2cccnc12	?	?	-7%	-16%	?	i
COc1cccc(CNc2ccccc2O)c1OCc1ccccc1F	i	?	2%	-40%	21µM*	i
Cc1ccc(C(=O)C(C(=O)/C=C/c2ccccc2)=C2SCCCS2)cc1	8.2µM*	21µM*	-2%	-32%[11.4 µM]	?	i
CCCCc1ccc2nc(NC(=O)OC)[nH]c2c1	nt	?	nt	nt	0.13µM*	nt
Cn1c(=O)c2c(nc(C3CC4C5CCC(C5)C4C3)n2C)n(C)c1=O (stereo unspecified)	i	13%	1%	4%	-2%	15µM*
COc1cc(OC)c(OC)cc1/C=C/c1ccnc2ccccc12	?	?	2%	3%	?	?
Cc1ccc(NC(=O)Cn2c(=O)n(CCCCC(=O)NCc3ccccc3Cl)c(=O)c3ccccc32)cc1C	i	nt	nt	-4%	nt	i
CC(C)NC(=O)c1ccc(Cn2c(SCC(N)=O)nc3ccccc3c2=O)cc1	i	nt	nt	-8%	nt	i
O=C1CCC/C(=N\NC(=O)c2ccc(COc3ccccc3-c3ccccc3)cc2)C1	i	9.2µM*	-7%	8%	100%	i
COc1ccc(CCNC(=S)Nc2ccc(OC)cc2)cc1	i	6%	-3%	-14%[11.4 µM]	-2%	i
Cc1cc(N(C)NC(=S)Nc2ccccc2)nc(C)n1	i	2%	-2%	-4%	1.8µM*	i
